ERa SRC1 inh: blocks coactivator binding to human estrogen receptor alpha; P03372; TR-FRET ER-alpha LBD / SRC-1 peptide, estradiol-bound; inhibition, % at 25.6 µM; 86,000 tested, 1.7% active; in the data active = inhibition above about 50%;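 also: 0% = receptor plus peptide control and 100% = peptide only without receptor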
ERb SRC1 inh: blocks coactivator binding to human estrogen receptor beta; TR-FRET ER-beta LBD / SRC1-Cy5 peptide binding; receptor agonist-loaded with 1 µM estradiol; inhibition, % at 25.6 µM; 86,000 tested, 1.3% active;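 active = compounds whose percent inhibition of the receptor-coactivator binding signal exceeds about 50% in the single-dose screen, limit read from the data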;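 also: 0% = receptor plus peptide wells without compound and 100% = peptide-only wells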
Target sequence (Q92731 whole entry, looked up, the tested form may be a part): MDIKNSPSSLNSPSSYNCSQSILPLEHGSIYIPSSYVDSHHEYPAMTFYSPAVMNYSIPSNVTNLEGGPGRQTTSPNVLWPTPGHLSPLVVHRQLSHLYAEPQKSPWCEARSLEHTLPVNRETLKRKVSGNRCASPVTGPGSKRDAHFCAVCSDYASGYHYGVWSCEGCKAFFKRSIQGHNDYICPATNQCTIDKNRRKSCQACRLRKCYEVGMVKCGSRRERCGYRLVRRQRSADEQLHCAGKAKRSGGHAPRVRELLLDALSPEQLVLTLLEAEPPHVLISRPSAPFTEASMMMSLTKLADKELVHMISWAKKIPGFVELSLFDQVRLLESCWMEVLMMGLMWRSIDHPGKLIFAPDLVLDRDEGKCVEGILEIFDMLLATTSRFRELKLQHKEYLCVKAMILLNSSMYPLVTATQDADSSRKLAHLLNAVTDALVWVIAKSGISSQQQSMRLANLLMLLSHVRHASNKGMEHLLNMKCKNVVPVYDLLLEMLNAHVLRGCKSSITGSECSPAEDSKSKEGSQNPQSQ
Candida biofilm: kills Candida albicans biofilms; C. albicans biofilm + clotrimazole, Alamar Blue; inhibition, % at 6 µM; 85,000 tested, 0.14% active; AID 834;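 active = inhibition above 20%; inactive = inhibition below 20%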;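 also: preformed 24 hr biofilms exposed to compound for 48 hr; 0% = biofilm without compound and 100% = blank killed by clotrimazole plus chlorhexidine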
FAK blocker: FAK (human) kinase inhibition | biochemical FAK kinase activity assay | 97,000 tested, 0.84% active | inhibition, %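 (tested at 7 µM)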 | Q05397; in the data active = inhibition above about 19%;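 also: 0% = DMSO and 100% = reference compound high control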
ERa coact pot: enhances coactivator binding to human estrogen receptor alpha; P03372; TR-FRET ERalpha-LBD/SRC-Cy5 coactivator binding, 2 h; 100 = basal binding, no effect; coactivator binding (% of control), % at 25.6 µM; 86,000 tested, 1.3% active; AID 639; in the data active = activity above about 200%;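 also: binding measured in presence of low estradiol as agonist stimulus; 0% = peptide alone without receptor and 100% = receptor with peptide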
Smad3 FoxH1 inh: Smad3 (human) transcription factor binding inhibition; P84022; TR-FRET Smad3/Dy647-FoxH1 peptide binding, europium anti-His; inhibition, % at 25 µM; 88,000 tested, 0.29% active; AID 630;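 active = compounds that reduce the energy-transfer binding signal between the protein and its labelled peptide by more than half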;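 also: 0% = Smad3 plus labelled peptide maximal FRET and 100% = peptide-only background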
Active calls of the source: *; x = no result given; [ ] = remark or other dose. This is a sample that favours compounds with a hit; in the whole collection about 3.3% have one here.

SMILES	ERa SRC1 inh	ERb SRC1 inh	Candida biofilm	FAK blocker	ERa coact pot	Smad3 FoxH1 inh
COc1cc(NC(=O)c2cccs2)c(C(=O)OCC(=O)NCc2ccco2)cc1OC	79*	42	-6	x	89	6
NC1=CC(=O)c2cccc3cccc1c23	86*[fluorescence artefact?]	76*[fluorescence artefact?]	-2	16	59	16
COc1ccc(/C(O)=C2\C(=O)C(=O)N(Cc3ccco3)C2c2cc(OC)ccc2OC)cc1 (centres undefined)	4	-5	3	-2	105	3
CCN(CC)C(=O)CSc1nc2sc3c(c2c(=O)n1-c1ccc(C)cc1)CC(C)(C)SC3	-17	-15	1	2	246*	4
CCCCn1c(N)c(-c2nc3ccccc3s2)c2c([N+](=O)[O-])nn(C)c(=O)c21	x	x	x	2	x	x
O=C(Nc1ccc(-c2nc3ccccc3o2)cc1)c1ccc2c(c1)OCO2	57*[fluorescence artefact?]	44	7	0	185	12
Cc1ccc2cc(C#N)c(NCCCNC(=O)C3CCCO3)nc2c1 (centres undefined)	x	x	x	-2	x	x
Cc1cccc(N=C2NC(=O)/C(=C3/C(=O)N(C)c4ccccc43)S2)c1C	61*	37	7	-5	26	10
O=C(CN1CCN(S(=O)(=O)c2ccccc2)CC1)Nc1ccc(Cl)c(Cl)c1	x	x	x	2	x	x
O=C(Cn1ncc2c(=O)oc3ccccc3c21)NC1CC1	x	x	x	-3	x	x
Nn1c(Cc2ccccc2F)nnc1SCn1nnc2ccccc2c1=O	-5	-6	12	7	110	3
CCOC(=O)N1CCN(c2ncnc3c2oc2nc(C(C)C)c4c(c23)CCC4)CC1	7	29	3	x	312*[fluorescence artefact?]	3
O=C(Nc1ccncc1)c1cn(-c2ccccc2)nc1-c1cccs1	18	1	5	3	229*[fluorescence artefact?]	4
c1cncc(-c2nn3c(Cn4nnc5ccccc54)nnc3s2)c1	-8	-10	3	-3	79	20
Clc1ccc(-c2nc3n(n2)Cc2ccccc2-3)cc1	21	16	10	6	289*	19
CCN(CC)CCOC(=O)C1c2ccccc2Oc2ccccc21	-12	74*[fluorescence artefact?]	7	6	105	5
C/C(=N\S(=O)(=O)c1ccc(Cl)c(Cl)c1)OCC(C)(C)C	x	x	x	x	x	3
Cc1noc(C)c1S(=O)(=O)N1CCC(C(=O)N2CCC(N3CCCCC3)CC2)CC1	-4	6	22*	x	94	6
Cn1c(C(=O)Nc2ccc3c(c2)OCO3)cc2c(=O)n(C)c3ccccc3c21	77*	59*	4	x	66	7
Cc1ccc(-c2cc(-c3ccc4c(c3)OCO4)c(C#N)c(N)n2)o1	82*[fluorescence artefact?]	27	8	4	18	3
N#CNC(N)=Nc1ccc(Cl)cc1	x	x	x	x	x	3
Cc1c(C(=O)NCCCN2CCCC2=O)oc2ccc(S(=O)(=O)N3CCOCC3)cc12	-1	-9	-2	x	123	-14
C/C(N)=C(/C#N)C(=O)CSc1nnc(Cc2ccccc2F)n1N	69*	81*	8	5	33	11
Cc1ccc(/C=c2/sc3nnc(-c4ccccc4Cl)n3c2=O)o1	58*[fluorescence artefact?]	44	10	-1	42	0
Cc1ccc(S(=O)(=O)Cc2ccc(C(=O)N3CCN(Cc4ccccc4)CC3)o2)cc1	61*[fluorescence artefact?]	58*	0	x	85	2
SMILES	ERa SRC1 inh	ERb SRC1 inh	Candida biofilm	FAK blocker	ERa coact pot	Smad3 FoxH1 inh
O=S(=O)(C[C@H](O)C(Cl)(Cl)Cl)NNc1ccccc1	x	x	x	x	x	23
CCCCSc1cnn(-c2ccccc2)c(=O)c1SCCCC	13	26	5	1	202*	-14
Cc1onc(-c2c(Cl)cccc2Cl)c1C(=O)NCc1ccco1	-3	-9	7	-3	117	2
CC1CCN(C(=O)C2c3ccccc3C(=O)N3CCc4ccccc4C23)CC1 (centres undefined)	-1	-4	6	-2	623*[fluorescence artefact?]	1
CCC1(C)Cc2ccccc2C(Nc2c(C)n(C)n(-c3ccccc3)c2=O)=N1 (centres undefined)	4	-3	-1	-1	102	-10
CSc1ccc(Cl)c(C(=O)NCc2ccco2)c1	12	9	8	1	106	4
CC(=O)NC(C)C(=O)OCC(=O)Nc1ccc(Br)cc1 (centres undefined)	78*	36	3	-1	109	-11
Cc1cc2ccccc2c(=O)[nH]1	10	0	-1	x	101	7
O=C(O)c1nnsc1COCc1ccccc1	x	x	x	x	x	-5
CCN(CC)CC(=O)Nc1ccc(-c2nc3cc(NC(=O)CN(CC)CC)ccc3o2)cc1	12	4	5	x	83	-9
O=C(OCC(=O)N1CCN(C(=O)c2ccco2)CC1)c1ccccc1C(=O)c1ccc(Cl)cc1	6	1	10	-2	99	-2
NC(=O)C1CCN(C(=O)C2c3ccccc3C(=O)N3CCc4ccccc4C23)CC1 (centres undefined)	-3	-2	12	-1	97	12
CCCc1cc(=O)oc2cc(OCC(=O)Nc3cc(C)on3)ccc12	12	-3	1	-3	820*[fluorescence artefact?]	-24
CSc1cccc(NC(=O)CN(c2cccc(C)c2)S(C)(=O)=O)c1	6	1	-2	0	110	3
Cc1ccc(-c2nc3ncccc3o2)cc1NC(=O)COc1ccccc1	13	7	-5	-1	105	-12
COc1ccc(C(=O)CSc2nnc(-c3ccc(S(=O)(=O)N4CCOCC4)cc3)o2)cc1	-6	18	1	-14	470*[fluorescence artefact?]	-85
Cn1c(=O)c2c3c(sc2n2c(SCC(N)=O)nnc12)CC(C(C)(C)C)CC3 (centres undefined)	-11	-24	4	5	78	12
COc1ccc(C(=O)c2cnc3ccccc3c2-c2ccccc2)cc1	x	x	x	-6	x	x
CCOC(=O)c1cnc(Nc2nc3ccccc3o2)nc1CSc1ncccn1	55*	3	8	-3	212*[fluorescence artefact?]	-6
Cc1ccc(CC2CC(=O)N(c3cc(C)on3)C2=O)cc1 (centres undefined)	-10	-15	1	1	201*[fluorescence artefact?]	1
COCCCNC(=O)c1c(NC(=O)c2cccs2)sc2c1CCCC2	5	12	4	-12	331*[fluorescence artefact?]	2
CN1C(=O)CS(=O)c2ccc(C(=O)NCCC3=CCCCC3)cc21 (centres undefined)	-8	-8	21*	-10	104	6
NCOC(=O)Cc1ccc(Br)cc1	x	x	x	x	x	73*
COc1ccc2nc3oc(C(=O)N4CCN(c5cccc(Cl)c5)CC4)cc3cc2c1	62*[fluorescence artefact?]	35	8	-2	113	-11
C=CCSC1=N/C(=C\C=C\c2ccco2)C(=O)S1	78*	64*	7	14	63	-2
Cn1nc(C(=O)Nc2c(-c3ccccc3)nc3sccn23)c2ccccc2c1=O	62*[fluorescence artefact?]	16	5	5	85	3
Brc1ccc2[nH]c3c(N4CCc5ccccc5C4)ncnc3c2c1	13	3	-1	5	495*[fluorescence artefact?]	7
COCCNC(=O)c1ccc(CS(=O)(=O)c2ccc(C)cc2)o1	-6	3	3	4	126	-3

Screening results from PubChem BioAssay.
